The sample as a whole holds a higher share of hits than the screen did.
Dicer inh: inhibitors of Dicer pre-microRNA processing, primary screen, biochemical, cat-ELCCA, chemiluminescence; cat-ELCCA pre-miR-21 Dicer processing; stronger effect = higher value; z-score at 25 µM; actives 6% (n = 47,000); AID 1347074, 2019; in the data active means z-score above about 3, passing the limit was not always enough;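 further: plate controls were vehicle for no effect and no enzyme for full effect; higher signal means more uncleaved substrate so more Dicer inhibition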
* marks the source's active call; other numbers are inactive results.

SMILES	Dicer inh
O=c1oc2ccccc2n1-c1nc2ccccc2o1	5.6*
CCN1C(=O)C2(/C(=C(/O)c3ccc4c(c3)CC(C)O4)C(=O)C(=O)N2CCCN(C)C)c2ccccc21 (stereo unspecified)	4.3*
O=C1C(=O)N(Cc2ccc(Cc3ccc(CN4C(=O)C(=O)c5ccccc54)cc3)cc2)c2ccccc21	-1.3
CN(C)CCN1C(=O)C(=O)/C(=C(/O)c2ccc(S(=O)(=O)N(C)C)cc2)C1c1ccccc1F (stereo unspecified)	1.2
N#C/C(=C\Nc1ccc(Cl)cn1)S(=O)(=O)c1ccccn1	-2.1
CC(C)CNC(=O)C1CC(c2ccccc2)=NO1 (stereo unspecified)	3.6*
CCOC(=O)N1CCC(Nc2nc(N3CCCC3)nc(N3CCCC3)n2)CC1	-0.12
CN1CCN(C(c2ccccc2)c2ccccc2)CC1	0.13
Cc1c(Cl)c(=O)[nH]c2c(Cl)cccc12	-0.22
CN1CCc2c(sc3c2C(=O)NC(/C=C\c2ccccc2)N3)C1 (stereo unspecified)	1.4
COc1ccc(OC)c(Nc2nc(-c3ccncc3)cs2)c1	1.7
Cc1ccc(-n2cc(-c3cccs3)nc2SCc2n[nH]c(=S)n2Cc2ccccc2)cc1	5.8*
ONC(=Nc1cccc(C(F)(F)F)c1)c1ccccc1	-0.29
Cc1ccc(S(=O)(=O)NNc2c(Cl)cc(Cl)cc2Cl)cc1	0.84
CCOC(=O)c1sc(NC(=O)COC(=O)CN2C(=O)C(=O)c3ccccc32)nc1C	-0.61
CSc1sc(/C(C)=N\O)c2c1/C(=N\O)CC(C)(C)C2	5.6*
OCCN(CCO)c1ncnc2c1sc1nc(N3CCOCC3)c3c(c12)CCCC3	-0.37
C=CCN1C(=O)C(O)(CC(=O)c2cc(C)ccc2C)c2ccccc21 (stereo unspecified)	9.4*
CSc1ccc(-c2ncnn2-c2ccc(C)c(Cl)c2)cc1	-1.8
C=C1SC(=Nc2cccc(OC)c2)N(C(=O)c2ccc(Cl)cc2)C1(C)C	-3.1
Cc1ccc(CNc2ccc(N3CCOCC3)c(Cl)c2)s1	1.4
Cc1cc(NCCCCO)n2c(nc3ccccc32)c1C#N	0.91
Cc1ccc(NC(c2cccnc2)c2ccc3cccnc3c2O)cc1C (stereo unspecified)	-0.31
Cc1ccc(NS(=O)(=O)c2cccs2)cc1	0.16
Cn1cnnc1SCCC(=O)Nc1ccccc1	-0.17
SMILES	Dicer inh
Nc1ccc(CCc2nc3cc(N)ccc3o2)cc1	3.9*
CSc1nc2c(c(=O)n1C)C1(CCCCC1)Cc1ccccc1-2	-0.36
Cc1cccn2cc(-c3ccc(NS(=O)(=O)c4ccc(Cl)cc4)cc3)nc12	6*
Cc1cc(C)c2c(n1)sc1c(Sc3nnc(-c4cccs4)o3)ncnc12	-2.2
CCCCN1C(=O)C2(/C(=C(/O)c3ccc(Cl)cc3)C(=O)C(=O)N2CCCOC)c2ccccc21 (stereo unspecified)	0.62
c1ccc2[nH]c(CN3CCN(c4ncnc5sc6c(c45)CCCC6)CC3)nc2c1	-0.71
COc1ccc(C2Nc3ccccc3NC3=C2C(=O)CC(c2ccccc2)C3)c(OC)c1 (stereo unspecified)	1.7
COc1cc2c(=O)n(Cc3cccs3)c(=S)[nH]c2c(OC)c1OC	-0.63
Cc1cc(OC(=O)c2c(Cl)cccc2Cl)c(Cl)c(C)c1Cl	-0.31
COc1ccc(C2CC(=O)C3=C(C2)NC(C)=C(C(=O)OCC(C)C)C3c2ccc(F)cc2)cc1 (stereo unspecified)	5.2
COc1cc(O)ccc1C1Nc2ccc(C)cc2-c2cc(C)nn21 (stereo unspecified)	2.7
CCC(=O)Nc1c(C#N)c(C)c(C)n1Cc1cccs1	6
Oc1ccc(Cl)cc1C1=NN2C(C1)c1ccccc1OC2c1ccncc1 (stereo unspecified)	-0.87
CC(=O)Nc1ccc(S(=O)(=O)NC23CC4CC(CC(C4)C2)C3)cc1	0.32
N#CCC(=O)NNC(=S)Nc1ccc(Cl)c(Cl)c1	-0.46
O=S(=O)(c1ccc(Cl)cc1)N1CCSCC1	0.73
Cc1ccc2oc3c(c(=O)c2c1)C(c1cccc(O)c1)N(Cc1ccccc1)C3=O (stereo unspecified)	1.1
CC(C)(C)c1ccc(N=C(C#N)C2=C(O)c3ccccc3C2=O)cc1	3.1*
Cc1cccc(NC(=O)c2ccccc2)n1	0.52
Cn1nnnc1SCC(=O)Nc1cccc(O)c1	7.4
COC(=O)/C(C#N)=C\c1cccc2ccccc12	0.57
O=C(c1nn2c(c1Cl)NC(c1ccco1)CC2C(F)(F)F)N1CCCC1 (stereo unspecified)	2.4
CCCCCn1c(NCCO)nc2c1c(=O)[nH]c(=O)n2C	3.6*
Cc1c2c(=O)n(-c3ccccc3)[nH]c2cc(=O)n1Cc1ccc2c(c1)OCO2	-2
